Assay in all cases: DAPPL (digital affinity profiling via proximity ligation, sequencing); 10 mM Tris-HCl pH 7.5, 50 mM NaCl, 1 mM DTT, 4% glycerol, room temperature, 30 min; GST-TFs on glutathione beads, 16-mer random dsDNA library, 0.1% formaldehyde crosslink after washing; high values mean tight binding
One assay has as its target T1, FEV (Homo sapiens, UniProt Q99581 1-238).
T1 sequence: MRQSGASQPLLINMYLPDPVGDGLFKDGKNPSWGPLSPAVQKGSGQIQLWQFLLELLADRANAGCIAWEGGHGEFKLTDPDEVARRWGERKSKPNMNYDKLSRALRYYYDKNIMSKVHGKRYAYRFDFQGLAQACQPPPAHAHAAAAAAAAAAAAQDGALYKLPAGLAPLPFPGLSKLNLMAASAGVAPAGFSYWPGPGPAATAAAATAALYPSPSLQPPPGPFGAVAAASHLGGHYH
The conditions noted are these: protein: recombinant; tags: N-terminal GST; dsDNA, one strand shown. Put shortly:
(§1)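 Human transcription factors carrying a GST fusion were produced in yeast, bound to glutathione beads, tagged with DNA barcodes and pooled together with a tag-only sample. Each pool was held with 200 nmole of a random double-stranded 16-mer DNA library in Tris/NaCl/DTT/glycerol buffer for 30 min at room temperature, then washed, crosslinked in 0.1% formaldehyde, proximity-ligated with BsaI/T4 ligase (1 h, 37 °C), PCR-amplified and sequenced on an Illumina NextSeq500. Binding signal is the read frequency of each hexamer for a given factor divided by its frequency in the tag-only sample.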

The next assay has as its target ETV5 (Homo sapiens, UniProt P41161 1-510). The conditions noted are these: protein: recombinant; tags: N-terminal GST; dsDNA, one strand shown. A digest of the protocol:
as §1

The next assay has as its target HSF1 (Homo sapiens, UniProt Q00613 1-529). The following applies: protein: recombinant; tags: N-terminal GST; chain copies: 3; dsDNA, one strand shown. Put shortly:
as §1

The target in a further assay is T2, SPIC (Homo sapiens, UniProt Q8N5J4 1-248).
T2 sequence: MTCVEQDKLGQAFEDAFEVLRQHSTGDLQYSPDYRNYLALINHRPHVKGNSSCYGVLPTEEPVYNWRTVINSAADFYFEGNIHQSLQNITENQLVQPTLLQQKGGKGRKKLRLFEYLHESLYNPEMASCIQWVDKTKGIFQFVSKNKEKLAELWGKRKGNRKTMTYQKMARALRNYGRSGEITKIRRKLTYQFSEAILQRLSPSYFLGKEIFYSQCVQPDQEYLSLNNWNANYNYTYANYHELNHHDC
The following applies: protein: recombinant; tags: N-terminal GST; dsDNA, one strand shown. A digest of the protocol: as §1

In another assay the target is ELF4 (Homo sapiens, UniProt Q99607 1-663). The following applies: protein: recombinant; tags: N-terminal GST; dsDNA, one strand shown. A digest of the protocol: as §1
The target of a further assay is T3, ELK4 (Homo sapiens, UniProt P28324-2 1-405).
T3 sequence: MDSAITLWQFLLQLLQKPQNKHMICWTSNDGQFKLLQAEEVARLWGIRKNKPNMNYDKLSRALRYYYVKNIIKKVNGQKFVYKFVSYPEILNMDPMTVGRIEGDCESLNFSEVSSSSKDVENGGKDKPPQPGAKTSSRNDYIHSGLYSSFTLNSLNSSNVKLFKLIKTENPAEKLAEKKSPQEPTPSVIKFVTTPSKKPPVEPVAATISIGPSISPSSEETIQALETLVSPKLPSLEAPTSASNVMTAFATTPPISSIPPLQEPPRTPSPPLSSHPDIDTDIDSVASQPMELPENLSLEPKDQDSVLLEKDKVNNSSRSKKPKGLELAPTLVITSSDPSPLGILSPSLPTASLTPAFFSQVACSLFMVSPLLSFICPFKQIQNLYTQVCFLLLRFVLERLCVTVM
The following applies: protein: recombinant; tags: N-terminal GST; dsDNA, one strand shown. Put shortly:
as §1

Another assay addresses T4, ETV2 (Homo sapiens, UniProt O00321 1-342).
T4 sequence: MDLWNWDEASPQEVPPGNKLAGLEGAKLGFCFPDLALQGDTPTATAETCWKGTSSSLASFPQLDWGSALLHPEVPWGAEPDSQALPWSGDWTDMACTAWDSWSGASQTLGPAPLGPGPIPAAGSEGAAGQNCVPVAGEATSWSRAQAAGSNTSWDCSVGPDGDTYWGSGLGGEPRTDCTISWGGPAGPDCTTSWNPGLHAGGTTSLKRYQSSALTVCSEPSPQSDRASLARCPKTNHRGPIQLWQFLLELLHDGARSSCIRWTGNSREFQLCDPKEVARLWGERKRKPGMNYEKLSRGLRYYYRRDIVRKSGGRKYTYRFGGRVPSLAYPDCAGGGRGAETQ
The following applies: protein: recombinant; tags: N-terminal GST; dsDNA, one strand shown. Put shortly:
as §1

In a further assay the target is T5, ELF3 (Homo sapiens, UniProt P78545 1-371).
T5 sequence: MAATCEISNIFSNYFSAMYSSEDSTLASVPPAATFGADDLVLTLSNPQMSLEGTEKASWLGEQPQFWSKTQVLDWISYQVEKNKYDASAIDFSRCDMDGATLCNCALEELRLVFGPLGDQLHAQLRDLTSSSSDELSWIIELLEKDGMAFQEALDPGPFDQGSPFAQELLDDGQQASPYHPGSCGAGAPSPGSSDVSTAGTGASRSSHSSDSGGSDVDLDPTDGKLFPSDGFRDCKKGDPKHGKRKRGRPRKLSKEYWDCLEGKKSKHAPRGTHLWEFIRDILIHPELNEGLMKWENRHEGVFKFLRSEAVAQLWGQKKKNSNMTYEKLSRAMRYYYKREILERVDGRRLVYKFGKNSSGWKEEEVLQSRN
The following applies: protein: recombinant; tags: N-terminal GST; dsDNA, one strand shown. A digest of the protocol: as §1

For the next assay, the target named is CRX (Homo sapiens, UniProt O43186 1-299). The conditions noted are these: protein: recombinant; tags: N-terminal GST; dsDNA, one strand shown. A digest of the protocol: as §1
In another assay the target is ETV1 (Homo sapiens, UniProt P50549 1-477). The following applies: protein: recombinant; tags: N-terminal GST; dsDNA, one strand shown. Put shortly:
as §1

A further assay deals with T6, ERF (Homo sapiens, UniProt P50548 1-548).
T6 sequence: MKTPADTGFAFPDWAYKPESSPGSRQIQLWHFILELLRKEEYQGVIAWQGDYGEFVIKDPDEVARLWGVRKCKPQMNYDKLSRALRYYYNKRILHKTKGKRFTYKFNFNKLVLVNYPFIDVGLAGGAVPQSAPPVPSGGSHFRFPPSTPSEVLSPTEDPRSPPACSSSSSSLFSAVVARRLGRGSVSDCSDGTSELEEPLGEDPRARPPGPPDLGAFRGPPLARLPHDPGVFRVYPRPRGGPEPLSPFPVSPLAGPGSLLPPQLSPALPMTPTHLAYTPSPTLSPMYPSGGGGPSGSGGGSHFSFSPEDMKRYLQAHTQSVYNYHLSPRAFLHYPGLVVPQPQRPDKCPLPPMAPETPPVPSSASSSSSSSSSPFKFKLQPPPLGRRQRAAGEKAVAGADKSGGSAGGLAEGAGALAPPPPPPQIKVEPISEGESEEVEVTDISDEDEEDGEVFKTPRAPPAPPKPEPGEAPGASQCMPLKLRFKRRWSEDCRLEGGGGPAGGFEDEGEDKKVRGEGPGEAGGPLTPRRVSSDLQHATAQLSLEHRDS
The conditions noted are these: protein: recombinant; tags: N-terminal GST; dsDNA, one strand shown. Put shortly: as §1

A further assay deals with T7, ETV3L (Homo sapiens, UniProt Q6ZN32 1-361).
T7 sequence: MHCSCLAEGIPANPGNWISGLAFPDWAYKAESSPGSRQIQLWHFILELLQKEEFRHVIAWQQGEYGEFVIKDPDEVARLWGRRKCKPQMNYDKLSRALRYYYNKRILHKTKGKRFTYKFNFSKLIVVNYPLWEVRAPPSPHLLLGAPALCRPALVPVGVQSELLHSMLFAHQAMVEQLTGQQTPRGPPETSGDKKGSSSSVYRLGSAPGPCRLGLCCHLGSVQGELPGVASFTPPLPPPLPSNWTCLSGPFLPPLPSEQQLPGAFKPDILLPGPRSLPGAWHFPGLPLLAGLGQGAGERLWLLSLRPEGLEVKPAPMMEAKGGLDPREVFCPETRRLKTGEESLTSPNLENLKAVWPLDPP
The following applies: protein: recombinant; tags: N-terminal GST; dsDNA, one strand shown. A digest of the protocol: as §1

A further assay has as its target T8, ETS2 (Homo sapiens, UniProt P15036 1-469).
T8 sequence: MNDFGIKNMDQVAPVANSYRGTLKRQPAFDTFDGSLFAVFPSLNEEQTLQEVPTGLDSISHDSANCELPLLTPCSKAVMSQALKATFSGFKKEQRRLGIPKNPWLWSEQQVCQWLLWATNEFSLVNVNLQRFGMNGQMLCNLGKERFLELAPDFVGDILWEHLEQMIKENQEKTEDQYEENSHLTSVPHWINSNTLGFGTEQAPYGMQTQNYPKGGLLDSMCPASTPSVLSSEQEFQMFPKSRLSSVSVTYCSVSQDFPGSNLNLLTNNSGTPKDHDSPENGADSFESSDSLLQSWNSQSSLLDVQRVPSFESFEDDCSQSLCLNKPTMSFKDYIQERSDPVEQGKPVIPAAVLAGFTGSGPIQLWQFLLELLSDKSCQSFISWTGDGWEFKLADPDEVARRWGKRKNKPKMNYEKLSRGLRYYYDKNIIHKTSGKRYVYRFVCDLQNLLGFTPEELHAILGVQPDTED
The following applies: protein: recombinant; tags: N-terminal GST; dsDNA, one strand shown. Put shortly: as §1

The target of a further assay is T9, SPDEF (Homo sapiens, UniProt O95238 1-335).
T9 sequence: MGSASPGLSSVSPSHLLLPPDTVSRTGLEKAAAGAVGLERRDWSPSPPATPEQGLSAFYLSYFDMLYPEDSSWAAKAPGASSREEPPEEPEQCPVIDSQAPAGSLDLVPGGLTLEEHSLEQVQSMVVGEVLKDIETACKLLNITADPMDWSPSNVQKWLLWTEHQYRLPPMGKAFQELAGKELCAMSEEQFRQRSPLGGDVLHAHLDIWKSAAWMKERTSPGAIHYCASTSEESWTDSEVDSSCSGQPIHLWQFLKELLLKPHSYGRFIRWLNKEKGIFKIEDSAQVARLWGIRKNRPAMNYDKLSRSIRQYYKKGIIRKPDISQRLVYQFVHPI
The following applies: protein: recombinant; tags: N-terminal GST; dsDNA, one strand shown. Put shortly: as §1

The target in another assay is T10, ETV7 (Homo sapiens, UniProt Q9Y603 1-341).
T10 sequence: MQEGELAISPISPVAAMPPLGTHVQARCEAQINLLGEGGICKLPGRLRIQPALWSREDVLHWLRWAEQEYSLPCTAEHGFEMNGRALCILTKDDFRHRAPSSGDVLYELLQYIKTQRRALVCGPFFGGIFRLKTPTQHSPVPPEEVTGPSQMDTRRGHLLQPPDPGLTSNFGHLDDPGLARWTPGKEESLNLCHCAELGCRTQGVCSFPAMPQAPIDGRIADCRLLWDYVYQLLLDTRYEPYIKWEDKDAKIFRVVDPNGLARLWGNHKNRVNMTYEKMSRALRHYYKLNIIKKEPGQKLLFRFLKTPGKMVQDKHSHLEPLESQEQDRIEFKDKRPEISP
The conditions noted are these: protein: recombinant; tags: N-terminal GST; dsDNA, one strand shown. Put shortly: as §1

The target in a further assay is T11, ELF5 (Homo sapiens, UniProt Q9UKW6-2 1-255).
T11 sequence: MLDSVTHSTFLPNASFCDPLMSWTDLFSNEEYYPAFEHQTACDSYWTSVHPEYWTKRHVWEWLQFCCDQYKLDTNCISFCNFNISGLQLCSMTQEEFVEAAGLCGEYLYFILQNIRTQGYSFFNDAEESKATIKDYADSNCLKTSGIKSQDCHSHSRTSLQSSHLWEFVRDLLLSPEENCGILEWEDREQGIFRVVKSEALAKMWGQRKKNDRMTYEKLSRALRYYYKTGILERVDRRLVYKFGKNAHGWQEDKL
The following applies: protein: recombinant; tags: N-terminal GST; dsDNA, one strand shown. Put shortly: as §1

In a further assay the target is T12, ETV3 (Homo sapiens, UniProt P41162-2 1-143).
T12 sequence: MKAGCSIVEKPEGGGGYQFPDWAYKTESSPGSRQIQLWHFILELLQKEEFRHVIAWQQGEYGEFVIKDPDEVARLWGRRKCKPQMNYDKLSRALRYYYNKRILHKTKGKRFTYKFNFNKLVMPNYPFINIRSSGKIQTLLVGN
The conditions noted are these: protein: recombinant; tags: N-terminal GST; dsDNA, one strand shown. Put shortly: as §1

For another assay, the target named is ETV6 (Homo sapiens, UniProt P41212 1-452). The conditions noted are these: protein: recombinant; tags: N-terminal GST; dsDNA, one strand shown. A digest of the protocol: as §1
Chain of ETV6 (P41212 whole entry): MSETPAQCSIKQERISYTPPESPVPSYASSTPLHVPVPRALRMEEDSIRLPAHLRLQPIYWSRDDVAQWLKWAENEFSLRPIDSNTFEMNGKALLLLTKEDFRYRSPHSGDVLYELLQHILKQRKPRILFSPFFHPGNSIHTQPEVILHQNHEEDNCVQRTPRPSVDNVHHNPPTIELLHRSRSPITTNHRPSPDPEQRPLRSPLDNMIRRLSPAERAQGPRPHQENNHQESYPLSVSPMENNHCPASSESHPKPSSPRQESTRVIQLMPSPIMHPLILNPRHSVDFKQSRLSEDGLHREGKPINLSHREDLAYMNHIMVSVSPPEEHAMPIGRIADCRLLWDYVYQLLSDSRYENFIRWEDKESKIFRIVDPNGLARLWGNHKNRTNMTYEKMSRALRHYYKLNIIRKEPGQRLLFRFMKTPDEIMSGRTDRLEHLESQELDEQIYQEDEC

Chain of CRX (O43186 whole entry): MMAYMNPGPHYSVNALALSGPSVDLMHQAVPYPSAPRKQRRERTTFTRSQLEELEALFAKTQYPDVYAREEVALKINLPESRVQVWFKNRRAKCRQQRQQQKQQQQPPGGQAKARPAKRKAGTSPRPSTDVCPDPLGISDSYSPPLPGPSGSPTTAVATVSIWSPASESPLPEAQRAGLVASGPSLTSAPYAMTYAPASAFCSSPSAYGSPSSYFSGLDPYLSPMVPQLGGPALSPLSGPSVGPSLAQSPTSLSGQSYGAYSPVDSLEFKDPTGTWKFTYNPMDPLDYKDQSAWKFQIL
Chain of HSF1 (Q00613 whole entry): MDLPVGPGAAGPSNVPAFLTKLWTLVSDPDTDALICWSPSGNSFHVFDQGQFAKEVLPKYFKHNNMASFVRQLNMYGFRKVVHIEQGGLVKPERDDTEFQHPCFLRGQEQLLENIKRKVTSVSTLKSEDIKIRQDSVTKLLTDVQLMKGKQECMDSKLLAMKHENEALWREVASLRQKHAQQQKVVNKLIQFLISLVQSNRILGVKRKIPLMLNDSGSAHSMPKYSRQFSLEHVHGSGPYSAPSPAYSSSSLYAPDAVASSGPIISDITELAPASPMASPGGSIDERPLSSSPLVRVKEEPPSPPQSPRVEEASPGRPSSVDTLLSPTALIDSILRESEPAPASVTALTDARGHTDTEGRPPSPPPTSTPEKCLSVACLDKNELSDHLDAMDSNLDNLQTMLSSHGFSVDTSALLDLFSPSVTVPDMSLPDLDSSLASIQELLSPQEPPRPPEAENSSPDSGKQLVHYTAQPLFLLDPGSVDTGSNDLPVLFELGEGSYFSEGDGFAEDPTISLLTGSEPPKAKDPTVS
Chain of ELF4 (Q99607 whole entry): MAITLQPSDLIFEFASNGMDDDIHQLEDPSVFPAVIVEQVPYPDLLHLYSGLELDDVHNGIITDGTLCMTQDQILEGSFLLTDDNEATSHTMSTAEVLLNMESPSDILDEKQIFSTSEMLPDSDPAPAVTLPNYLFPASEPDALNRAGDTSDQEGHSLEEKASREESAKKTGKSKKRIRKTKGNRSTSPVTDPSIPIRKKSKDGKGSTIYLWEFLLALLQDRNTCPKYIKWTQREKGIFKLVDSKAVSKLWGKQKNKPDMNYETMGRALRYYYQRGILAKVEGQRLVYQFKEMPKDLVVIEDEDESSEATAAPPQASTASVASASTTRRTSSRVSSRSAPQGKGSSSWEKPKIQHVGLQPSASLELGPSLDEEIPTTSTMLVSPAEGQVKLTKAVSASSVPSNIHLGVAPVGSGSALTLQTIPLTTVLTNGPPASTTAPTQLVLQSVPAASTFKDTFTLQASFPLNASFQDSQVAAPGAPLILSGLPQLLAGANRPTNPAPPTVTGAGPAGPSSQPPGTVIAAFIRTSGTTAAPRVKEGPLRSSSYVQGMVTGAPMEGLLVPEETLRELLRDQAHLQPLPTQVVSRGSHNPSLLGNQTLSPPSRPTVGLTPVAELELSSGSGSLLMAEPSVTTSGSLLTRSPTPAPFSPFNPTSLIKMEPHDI
Chain of ETV1 (P50549 whole entry): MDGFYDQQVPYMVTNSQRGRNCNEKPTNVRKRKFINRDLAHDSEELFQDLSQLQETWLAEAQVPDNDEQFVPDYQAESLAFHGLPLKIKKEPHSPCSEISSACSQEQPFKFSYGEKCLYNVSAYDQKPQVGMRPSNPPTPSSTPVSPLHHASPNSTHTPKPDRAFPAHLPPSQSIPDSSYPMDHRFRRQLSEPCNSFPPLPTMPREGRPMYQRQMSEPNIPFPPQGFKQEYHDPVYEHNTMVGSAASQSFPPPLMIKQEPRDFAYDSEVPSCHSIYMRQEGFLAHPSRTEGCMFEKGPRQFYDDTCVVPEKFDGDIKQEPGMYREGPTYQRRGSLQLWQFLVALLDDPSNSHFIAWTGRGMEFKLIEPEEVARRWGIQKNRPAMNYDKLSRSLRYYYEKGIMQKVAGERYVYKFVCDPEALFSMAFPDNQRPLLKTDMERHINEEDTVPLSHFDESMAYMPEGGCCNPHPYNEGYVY
Chain of ETV5 (P41161 whole entry): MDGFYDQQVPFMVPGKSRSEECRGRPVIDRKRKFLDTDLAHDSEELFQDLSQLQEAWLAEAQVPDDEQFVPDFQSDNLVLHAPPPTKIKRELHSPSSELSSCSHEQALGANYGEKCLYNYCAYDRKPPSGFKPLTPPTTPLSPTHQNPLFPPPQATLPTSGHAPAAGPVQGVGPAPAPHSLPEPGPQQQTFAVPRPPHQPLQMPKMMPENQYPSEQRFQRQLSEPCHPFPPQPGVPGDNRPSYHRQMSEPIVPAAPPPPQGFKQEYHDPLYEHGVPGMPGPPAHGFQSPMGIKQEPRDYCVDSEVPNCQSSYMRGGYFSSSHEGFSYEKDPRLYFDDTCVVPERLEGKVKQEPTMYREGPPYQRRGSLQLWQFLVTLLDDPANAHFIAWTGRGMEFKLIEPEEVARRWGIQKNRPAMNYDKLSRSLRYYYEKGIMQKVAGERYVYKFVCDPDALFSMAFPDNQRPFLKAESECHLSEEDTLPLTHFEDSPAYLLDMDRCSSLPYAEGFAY

For AGCTTA, the binding signal with FEV was 1.06 fold enrichment (6-mer frequency, TF over GST control); with ETV5 it was 1.07 fold enrichment (6-mer frequency, TF over GST control); in the assay with HSF1, 1.94 fold enrichment (6-mer frequency, TF over GST control); in the assay with SPIC, 1.12 fold enrichment (6-mer frequency, TF over GST control); in the assay with ELF4 it was 1.11 fold enrichment (6-mer frequency, TF over GST control); in the assay with ELK4 it was 1.08 fold enrichment (6-mer frequency, TF over GST control). For the same sequence, the binding signal in the assay with ETV2 is 1.14 fold enrichment (6-mer frequency, TF over GST control); in the assay with ELF3 it was 1.23 fold enrichment (6-mer frequency, TF over GST control); with CRX it was 3.13 fold enrichment (6-mer frequency, TF over GST control); with ETV1 it was 1.23 fold enrichment (6-mer frequency, TF over GST control); with ERF, 1.2 fold enrichment (6-mer frequency, TF over GST control); with ETV3L, 1.08 fold enrichment (6-mer frequency, TF over GST control). For the same sequence, the binding signal with ETS2 is 1.15 fold enrichment (6-mer frequency, TF over GST control); with SPDEF it was 1.17 fold enrichment (6-mer frequency, TF over GST control); in the assay with ETV7, 1.15 fold enrichment (6-mer frequency, TF over GST control); with ELF5, 1.08 fold enrichment (6-mer frequency, TF over GST control); in the assay with ETV3, 1.17 fold enrichment (6-mer frequency, TF over GST control); with ETV6 it was 1.05 fold enrichment (6-mer frequency, TF over GST control).

Values taken from PMC7862700, “An all-to-all approach to the identification of sequence-specific readers for epigenetic DNA modifications on cytosine”.
